In PubChem BioAssay AID1159580 (chemical genetic matrix, 2015):
Screen size: about 5,500 compounds; about 2,000 (36%) were called active. Another 18% or so got no clear call; they are omitted. Cut-off read from the data, not from the text of the source: active = normalized growth mostly below about 0.91 (no sharp cut-off); inconclusive = no clear call, values can overlap the other calls; inactive = mostly above about 0.92. The list shows a part of the results.

Assay: chemical genetic growth profiling, strain panel (AID 1159580);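 note: tested at 20 µM; growth read once vehicle control cultures reached saturation at 30 °C; 1 = growth at the plate median or of vehicle wells; lower values mean less growth of the strain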
Conditions: growth OD

Measured: normalized growth

COc1ccc2c(c1)[C@@]1(C)CCC(=O)C[C@H]1CC2
inactive: S. cerevisiae deletion strains, locus YAL013W, strain DEP1, hits give low values 0.984 | S. cerevisiae deletion strains, locus YAL021C, strain ccr4, hits give low values 0.989 | S. cerevisiae deletion strains, locus YAL026C, strain drs2, hits give low values 0.982 | S. cerevisiae deletion strains, locus YAL030W, strain snc1, hits give low values 0.959 | S. cerevisiae deletion strains, locus YBL061C, strain skt5, hits give low values 0.989 | S. cerevisiae deletion strains, locus YBR009C, strain hhf1, hits give low values 0.98 | S. cerevisiae deletion strains, locus YBR021W, strain FUR4, hits give low values 0.969 | S. cerevisiae deletion strains, locus YBR023C, strain chs3, hits give low values 0.98 | S. cerevisiae deletion strains, locus YBR171W, strain sec66, hits give low values 0.93 | S. cerevisiae deletion strains, locus YBR229C, strain ROT2, hits give low values 0.994 | S. cerevisiae deletion strains, locus YBR231C, strain swc5, hits give low values 0.986 | S. cerevisiae deletion strains, locus YBR279W, strain paf1, hits give low values 0.98 | S. cerevisiae deletion strains, locus YCL011C, strain gbp2, hits give low values 0.961 | S. cerevisiae deletion strains, locus YCL016C, strain dcc1, hits give low values 0.976 | S. cerevisiae deletion strains, locus YCL029C, strain bik1, hits give low values 0.985 | S. cerevisiae deletion strains, locus YCL061C, strain MRC1, hits give low values 0.949 | S. cerevisiae deletion strains, locus YCL069W, strain vba3, hits give low values 0.963 | S. cerevisiae deletion strains, locus YCR088W, strain abp1, hits give low values 0.978 | S. cerevisiae deletion strains, locus YDL005C, strain med2, hits give low values 0.954 | S. cerevisiae deletion strains, locus YDL035C, strain GPR1, hits give low values 1.01 | S. cerevisiae deletion strains, locus YDL040C, strain nat1, hits give low values 0.969 | S. cerevisiae deletion strains, locus YDL074C, strain BRE1, hits give low values 1.01 | S. cerevisiae deletion strains, locus YDL101C, strain DUN1, hits give low values 1 | S. cerevisiae deletion strains, locus YDL134C, strain PPH21, hits give low values 0.995 | S. cerevisiae deletion strains, locus YDL185W, strain tfp1, hits give low values 0.977 | S. cerevisiae deletion strains, locus YDL192W, strain arf1, hits give low values 0.98 | S. cerevisiae deletion strains, locus YDR001C, strain nth1, hits give low values 0.973 | S. cerevisiae deletion strains, locus YDR069C, strain doa4, hits give low values 0.963 | S. cerevisiae deletion strains, locus YDR101C, strain arx1, hits give low values 0.985 | S. cerevisiae deletion strains, locus YDR137W, strain rgp1, hits give low values 0.902 | S. cerevisiae deletion strains, locus YDR159W, strain sac3, hits give low values 0.937 | S. cerevisiae deletion strains, locus YDR162C, strain NBP2, hits give low values 1.01 | S. cerevisiae deletion strains, locus YDR195W, strain ref2 1.01 | S. cerevisiae deletion strains, locus YDR297W, strain sur2, hits give low values 0.98 | S. cerevisiae deletion strains, locus YDR318W, strain mcm21, hits give low values 0.975 | S. cerevisiae deletion strains, locus YDR334W, strain swr1, hits give low values 0.94 | S. cerevisiae deletion strains, locus YDR335W, strain msn5, hits give low values 0.967 | S. cerevisiae deletion strains, locus YDR388W, hits give low values 0.978 | S. cerevisiae deletion strains, locus YDR392W, strain spt3, hits give low values 0.938 | S. cerevisiae deletion strains, locus YDR502C, strain sam2, hits give low values 0.951 | S. cerevisiae deletion strains, locus YEL003W, strain gim4, hits give low values 0.942 | S. cerevisiae deletion strains, locus YEL037C, strain rad23, hits give low values 0.97 | S. cerevisiae deletion strains, locus YEL061C, strain CIN8 (second series), hits give low values 0.97 | S. cerevisiae deletion strains, locus YER015W, strain faa2, hits give low values 0.973 | S. cerevisiae deletion strains, locus YER016W, strain bim1, hits give low values 0.965 | S. cerevisiae deletion strains, locus YER110C, hits give low values 0.958 | S. cerevisiae deletion strains, locus YER111C, strain swi4, hits give low values 0.942 | S. cerevisiae deletion strains, locus YER155C, strain BEM2 (second series), hits give low values 0.899 | S. cerevisiae deletion strains, locus YER155C, strain BEM2, hits give low values 0.989 | S. cerevisiae deletion strains, locus YER167W, strain BCK2, hits give low values 0.996 | S. cerevisiae deletion strains, locus YFR010W, strain ubp6, hits give low values 0.992 | S. cerevisiae deletion strains, locus YGL078C, strain dbp3, hits give low values 0.983 | S. cerevisiae deletion strains, locus YGL086W, strain mad1, hits give low values 0.964 | S. cerevisiae deletion strains, locus YGL173C, strain kem1, hits give low values 0.949 | S. cerevisiae deletion strains, locus YGL227W, strain vid30, hits give low values 0.96 | S. cerevisiae deletion strains, locus YGL240W, strain doc1, hits give low values 0.923 | S. cerevisiae deletion strains, locus YGL248W, strain PDE1, hits give low values 0.998 | S. cerevisiae deletion strains, locus YGL253W, strain hxk2, hits give low values 0.932 | S. cerevisiae deletion strains, locus YGR135W, strain pre9, hits give low values 0.947 | S. cerevisiae deletion strains, locus YGR252W, strain gcn5, hits give low values 0.933 | S. cerevisiae deletion strains, locus YHR013C, strain ard1, hits give low values 0.966 | S. cerevisiae deletion strains, locus YHR027C, strain rpn1, hits give low values 0.965 | S. cerevisiae deletion strains, locus YHR079C, strain IRE1 (second series), hits give low values 0.977 | S. cerevisiae deletion strains, locus YHR094C, strain hxt1, hits give low values 0.968 | S. cerevisiae deletion strains, locus YHR129C, strain ARP1, hits give low values 0.992 | S. cerevisiae deletion strains, locus YHR142W, strain chs7, hits give low values 0.954 | S. cerevisiae deletion strains, locus YHR200W, strain rpn10, hits give low values 0.971 | S. cerevisiae deletion strains, locus YIL066C, strain RNR3, hits give low values 1.01 | S. cerevisiae deletion strains, locus YIL073C, strain SPO22, hits give low values 0.964 | S. cerevisiae deletion strains, locus YIL125W, strain kgd1, hits give low values 0.994 | S. cerevisiae deletion strains, locus YIR030C, strain dcg1, hits give low values 0.974 | S. cerevisiae deletion strains, locus YJL092W, strain hpr5, hits give low values 0.948 | S. cerevisiae deletion strains, locus YJL095W, strain BCK1 (second series), hits give low values 0.959 | S. cerevisiae deletion strains, locus YJL095W, strain BCK1, hits give low values 0.958 | S. cerevisiae deletion strains, locus YJL115W, strain asf1, hits give low values 0.936 | S. cerevisiae deletion strains, locus YJL129C, strain trk1, hits give low values 0.973 | S. cerevisiae deletion strains, locus YJL134W, strain LCB3, hits give low values 0.995 | S. cerevisiae deletion strains, locus YJL154C, strain vps35, hits give low values 0.958 | S. cerevisiae deletion strains, locus YJL164C, strain tpk1, hits give low values 0.972 | S. cerevisiae deletion strains, locus YJL166W, strain qcr8, hits give low values 0.96 | S. cerevisiae deletion strains, locus YJL168C, strain set2, hits give low values 0.951 | S. cerevisiae deletion strains, locus YJL187C, strain SWE1 (second series), hits give low values 0.998 | S. cerevisiae deletion strains, locus YKL009W, strain mrt4, hits give low values 0.997 | S. cerevisiae deletion strains, locus YKL068W, hits give low values 0.993 | S. cerevisiae deletion strains, locus YKL085W, strain MDH1 (second series), hits give low values 0.986 | S. cerevisiae deletion strains, locus YKL085W, strain MDH1, hits give low values 0.986 | S. cerevisiae deletion strains, locus YKL160W, strain elf1, hits give low values 0.977 | S. cerevisiae deletion strains, locus YKL190W, strain CNB1, hits give low values 0.994 | S. cerevisiae deletion strains, locus YKR001C, strain vps1, hits give low values 0.953 | S. cerevisiae deletion strains, locus YKR026C, strain gcn3, hits give low values 0.976 | S. cerevisiae deletion strains, locus YKR091W, strain srl3, hits give low values 0.968 | S. cerevisiae deletion strains, locus YLL001W, strain dnm1, hits give low values 0.951 | S. cerevisiae deletion strains, locus YLL026W, hits give low values 0.964 | S. cerevisiae deletion strains, locus YLL041C, strain sdh2, hits give low values 0.98 | S. cerevisiae deletion strains, locus YLR027C, strain aat2, hits give low values 0.968 | S. cerevisiae deletion strains, locus YLR039C, strain RIC1, hits give low values 0.96 | S. cerevisiae deletion strains, locus YLR058C, strain SHM2, hits give low values 0.995 | S. cerevisiae deletion strains, locus YLR102C, strain apc9, hits give low values 0.985 | S. cerevisiae deletion strains, locus YLR221C, strain rsa3, hits give low values 0.969 | S. cerevisiae deletion strains, locus YLR258W, strain gsy2, hits give low values 0.967 | S. cerevisiae deletion strains, locus YLR262C, strain YPT6 (second series), hits give low values 0.969 | S. cerevisiae deletion strains, locus YLR262C, strain YPT6, hits give low values 0.973 | S. cerevisiae deletion strains, locus YLR268W, strain sec22, hits give low values 0.965 | S. cerevisiae deletion strains, locus YLR320W, strain mms22, hits give low values 0.966 | S. cerevisiae deletion strains, locus YLR342W, strain FKS1, hits give low values 0.969 | S. cerevisiae deletion strains, locus YLR357W, strain rsc2, hits give low values 0.947 | S. cerevisiae deletion strains, locus YLR370C, strain arc18, hits give low values 0.953 | S. cerevisiae deletion strains, locus YLR371W, strain rom2, hits give low values 0.98 | S. cerevisiae deletion strains, locus YLR384C, strain iki3, hits give low values 0.969 | S. cerevisiae deletion strains, locus YLR418C, strain cdc73, hits give low values 0.956 | S. cerevisiae deletion strains, locus YML016C, strain PPZ1, hits give low values 0.989 | S. cerevisiae deletion strains, locus YML032C, strain rad52, hits give low values 0.988 | S. cerevisiae deletion strains, locus YML120C, strain ndi1, hits give low values 0.953 | S. cerevisiae deletion strains, locus YML124C, strain tub3, hits give low values 0.976 | S. cerevisiae deletion strains, locus YMR058W, strain fet3, hits give low values 0.948 | S. cerevisiae deletion strains, locus YMR078C, strain ctf18, hits give low values 0.965 | S. cerevisiae deletion strains, locus YMR125W, strain sto1, hits give low values 0.97 | S. cerevisiae deletion strains, locus YMR129W, hits give low values 0.994 | S. cerevisiae deletion strains, locus YMR205C, strain PFK2, hits give low values 0.976 | S. cerevisiae deletion strains, locus YMR223W, strain ubp8, hits give low values 0.98 | S. cerevisiae deletion strains, locus YMR231W, strain pep5, hits give low values 0.968 | S. cerevisiae deletion strains, locus YMR307W, strain GAS1, hits give low values 1 | S. cerevisiae deletion strains, locus YNL067W, strain RPL9B, hits give low values 0.975 | S. cerevisiae deletion strains, locus YNL071W, strain lat1, hits give low values 0.955 | S. cerevisiae deletion strains, locus YNL153C, strain GIM3, hits give low values 0.995 | S. cerevisiae deletion strains, locus YNL233W, strain BNI4, hits give low values 0.959 | S. cerevisiae deletion strains, locus YNL248C, strain rpa49, hits give low values 1.03 | S. cerevisiae deletion strains, locus YNL250W, strain rad50, hits give low values 0.968 | S. cerevisiae deletion strains, locus YNL271C, strain bni1, hits give low values 0.97 | S. cerevisiae deletion strains, locus YNL298W, strain CLA4, hits give low values 0.976 | S. cerevisiae deletion strains, locus YNL307C, strain MCK1, hits give low values 0.963 | S. cerevisiae deletion strains, locus YNL322C, strain KRE1 (second series), hits give low values 0.964 | S. cerevisiae deletion strains, locus YNL322C, strain KRE1, hits give low values 0.989 | S. cerevisiae deletion strains, locus YNR049C, strain mso1, hits give low values 0.932 | S. cerevisiae deletion strains, locus YNR052C, strain pop2, hits give low values 0.971 | S. cerevisiae deletion strains, locus YOL012C, strain htz1 1.7 | S. cerevisiae deletion strains, locus YOL147C, strain pex11, hits give low values 0.967 | S. cerevisiae deletion strains, locus YOR001W, strain rrp6, hits give low values 0.97 | S. cerevisiae deletion strains, locus YOR061W, strain CKA2, hits give low values 1 | S. cerevisiae deletion strains, locus YOR069W, strain VPS5, hits give low values 0.989 | S. cerevisiae deletion strains, locus YOR070C, strain gyp1, hits give low values 0.97 | S. cerevisiae deletion strains, locus YOR080W, strain dia2, hits give low values 0.956 | S. cerevisiae deletion strains, locus YOR083W, strain WHI5, hits give low values 0.969 | S. cerevisiae deletion strains, locus YOR106W, strain vam3, hits give low values 1 | S. cerevisiae deletion strains, locus YOR136W, strain idh2, hits give low values 0.98 | S. cerevisiae deletion strains, locus YOR144C, strain elg1, hits give low values 0.975 | S. cerevisiae deletion strains, locus YOR184W, strain ser1, hits give low values 0.92 | S. cerevisiae deletion strains, locus YOR265W, strain rbl2, hits give low values 0.973 | S. cerevisiae deletion strains, locus YOR270C, strain vph1, hits give low values 0.997 | S. cerevisiae deletion strains, locus YOR290C, strain snf2, hits give low values 0.957 | S. cerevisiae deletion strains, locus YOR316C, strain cot1, hits give low values 0.974 | S. cerevisiae deletion strains, locus YPL051W, strain arl3, hits give low values 0.985 | S. cerevisiae deletion strains, locus YPL078C, strain atp4, hits give low values 0.95 | S. cerevisiae deletion strains, locus YPL106C, strain sse1, hits give low values 0.928 | S. cerevisiae deletion strains, locus YPL240C, strain hsp82, hits give low values 0.977 | S. cerevisiae deletion strains, locus YPR119W, strain clb2, hits give low values 0.974 | S. cerevisiae deletion strains, locus YPR141C, strain kar3, hits give low values 0.976 | S. cerevisiae deletion strains, locus YPR163C, strain tif3, hits give low values 0.973 | S. cerevisiae deletion strains, locus YPR167C, strain met16, hits give low values 0.974 | S. cerevisiae deletion strains, strain wtn01, hits give low values 0.972 | S. cerevisiae strains, strain wild type, hits give low values 1.01
